# Assay results published in PubChem BioAssay (NCATS).
# Unmarked numbers belong to inactive results. Records with an inconclusive call do not appear. Active and inactive are the calls of the source. Unless noted, calls follow the shape of the dose curve; as a rule, active = well fitted curve in the direction sought with a large enough effect; inconclusive = small, poorly fitted or top-dose-only effect, or another doubt; inactive = no such curve, though single readings can be large; an effect the other way counts as inactive or inconclusive.
# Assays:
# [1] = target: Lysosomal acid glucosylceramidase (Homo sapiens) (UniProt P04062); test: Glucocerebrosidase-p2 (AID 348; in the data active = potency below about 10 µM; also: potency is read from the fitted curve at half-maximal effect); settings: purified GBA, blue fluorogenic substrate, 40 min
# Chain of Lysosomal acid glucosylceramidase (Homo sapiens) (P04062 whole entry, looked up): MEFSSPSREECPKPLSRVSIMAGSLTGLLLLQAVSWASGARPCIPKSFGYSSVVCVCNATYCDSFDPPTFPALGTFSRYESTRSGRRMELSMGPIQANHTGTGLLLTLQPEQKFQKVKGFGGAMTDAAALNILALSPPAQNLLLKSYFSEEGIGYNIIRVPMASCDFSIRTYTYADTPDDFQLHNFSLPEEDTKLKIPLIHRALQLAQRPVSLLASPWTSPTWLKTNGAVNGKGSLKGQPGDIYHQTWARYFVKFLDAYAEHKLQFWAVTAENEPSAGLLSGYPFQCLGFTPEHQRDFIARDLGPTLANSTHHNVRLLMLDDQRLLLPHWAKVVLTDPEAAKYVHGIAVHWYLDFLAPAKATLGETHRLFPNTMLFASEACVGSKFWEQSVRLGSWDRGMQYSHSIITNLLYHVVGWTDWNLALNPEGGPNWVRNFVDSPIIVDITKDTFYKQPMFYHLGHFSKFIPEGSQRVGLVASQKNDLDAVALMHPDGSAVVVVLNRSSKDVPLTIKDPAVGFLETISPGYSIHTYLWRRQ
# In short: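 Compounds titrated from 0.6 nM upwards against 0.2 nM enzyme in pH 5.9 citric acid/KH2PO4, taurocholate, tween-20; blue fluorogenic substrate 80 uM, 40 min room temperature, stopped and read Ex 365/Em 440 for AC50.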
# [2] = AP1 Signaling Pathway (AID 357; active = well fitted curve in either direction with a large enough effect, not every such curve was filed as active;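 also: ME-180 reporter cells stimulated with EGF at its EC50 level; % is scaled to controls: 0 for no effect and ±100 for the full control effect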); settings: ME-180 AP-1-bla reporter, EGF-induced, beta-lactamase ratio, 5 h; at 7.69 µM (top of the series) unless noted
# In short: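 A ratiometric CCF4 readout (405 nm excitation; 460 and 530 nm emission) quantified AP-1-driven beta-lactamase in ME-180 cells after 5 h with compound and EC50 EGF; AC50 values were derived for activators and inhibitors.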
# [3] = target: Cytochrome P450 1A2 (Homo sapiens) (UniProt P05177); test: p450-cyp1a2 (AID 410; calls by dose curve; also: potency is read from the fitted curve at half-maximal effect); settings: recombinant CYP1A2, luciferin-ME demethylation, luminescence; series mostly up to 57 µM
# Chain of Cytochrome P450 1A2 (Homo sapiens) (P05177 whole entry, looked up): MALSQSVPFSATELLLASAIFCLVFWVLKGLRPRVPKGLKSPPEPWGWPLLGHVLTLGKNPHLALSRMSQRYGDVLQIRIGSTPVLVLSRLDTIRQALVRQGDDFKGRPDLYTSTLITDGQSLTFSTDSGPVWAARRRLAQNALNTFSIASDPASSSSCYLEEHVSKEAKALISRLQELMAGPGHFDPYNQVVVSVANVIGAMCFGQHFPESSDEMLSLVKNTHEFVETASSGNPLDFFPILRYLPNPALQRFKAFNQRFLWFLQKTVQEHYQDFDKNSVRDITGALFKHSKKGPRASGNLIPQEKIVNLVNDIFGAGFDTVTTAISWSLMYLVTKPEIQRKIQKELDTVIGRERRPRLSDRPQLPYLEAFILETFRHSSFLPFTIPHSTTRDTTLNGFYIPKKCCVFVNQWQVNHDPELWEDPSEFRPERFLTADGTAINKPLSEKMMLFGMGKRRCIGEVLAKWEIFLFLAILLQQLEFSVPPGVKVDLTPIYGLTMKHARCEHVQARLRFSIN
# In short: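 Human CYP1A2 (20nM) demethylated Luciferin-ME at its Km (100uM) in 100mM KPO4. After 10 min compound preincubation, NADPH regeneration ran the reaction 60 min at room temperature. Luciferin was read by luminescence, normalized to 57 uM furafylline.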
# [4] = Stat Signaling Pathway (AID 446; active = well fitted curve in either direction with a large enough effect, not every such curve was filed as active;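 also: ME-180 cervical cancer cells given 40 pM IL-6 alongside compound; SIE-controlled beta-lactamase reporter measured as 460/530 nm FRET emission ratio; % is scaled to controls: 0 for no effect and ±100 for the full control effect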); settings: ME-180 SIE beta-lactamase reporter, IL-6 stimulated, 5 h; at 7.69 µM (top of the series) unless noted
# In short: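 ME-180 SIE-bla cells; overnight plating; cpd + IL-6 40 pM, 5 h, 37 C; LiveBLAzer 2.5 h RT; 460/530 nm emission ratio. Normalized to 300 pM IL-6 and 125 nM JAK inhibitor controls.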
# [5] = target: Glucocorticoid receptor (Homo sapiens) (UniProt P04150); test: GR-GFP Redistribution (AID 450;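 active = compounds whose dose series gives a full or clear partial fitted curve of increased nuclear translocation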; also: potency is read from the fitted curve at half-maximal effect); settings: U2OS GR-GFP nuclear translocation, laser cytometry, 2 h
# Chain of Glucocorticoid receptor (Homo sapiens) (P04150 whole entry, looked up, the tested form may be a part): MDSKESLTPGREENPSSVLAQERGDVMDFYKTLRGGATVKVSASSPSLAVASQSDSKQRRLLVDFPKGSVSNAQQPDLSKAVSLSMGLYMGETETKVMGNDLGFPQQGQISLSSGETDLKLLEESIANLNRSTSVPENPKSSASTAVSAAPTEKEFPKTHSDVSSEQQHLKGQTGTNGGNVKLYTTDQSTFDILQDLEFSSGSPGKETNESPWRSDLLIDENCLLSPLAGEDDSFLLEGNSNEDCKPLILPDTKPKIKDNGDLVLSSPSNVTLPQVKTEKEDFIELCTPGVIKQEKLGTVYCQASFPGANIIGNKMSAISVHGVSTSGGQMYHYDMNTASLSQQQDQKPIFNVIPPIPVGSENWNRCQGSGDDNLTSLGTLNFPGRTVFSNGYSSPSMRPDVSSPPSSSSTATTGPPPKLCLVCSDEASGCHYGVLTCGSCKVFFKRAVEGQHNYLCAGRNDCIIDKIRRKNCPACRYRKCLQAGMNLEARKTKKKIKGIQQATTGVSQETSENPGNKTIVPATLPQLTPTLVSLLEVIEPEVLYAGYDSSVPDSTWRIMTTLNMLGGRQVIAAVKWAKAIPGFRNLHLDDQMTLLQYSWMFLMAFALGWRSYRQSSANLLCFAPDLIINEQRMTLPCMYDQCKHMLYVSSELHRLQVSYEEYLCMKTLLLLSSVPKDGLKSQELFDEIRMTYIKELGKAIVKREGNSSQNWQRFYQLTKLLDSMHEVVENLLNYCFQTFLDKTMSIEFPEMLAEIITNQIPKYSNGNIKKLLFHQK
# [6] = target: Glucocorticoid receptor (Homo sapiens) (UniProt P04150); test: GR-EFC Redistribution (AID 451; calls by dose curve; also: potency is read from the fitted curve at half-maximal effect); settings: CHO-K1 GR-EFC translocation, beta-gal luminescence, 2 h
# In short: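 CHO-K1 cells stably expressing nuclear-localized β-gal enzyme acceptor and GR fused C-terminally to the enzyme donor fragment; ligand-driven nuclear translocation restores β-gal by complementation. Compounds titrated up to 46 uM final, 2 h at 37 °C; luminescence read.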
# [7] = target: Mitogen-activated protein kinase 10 (Mus musculus) (UniProt Q61831); test: JNK3 AlphaScreen Assay (AID 530; active = well fitted curve in either direction with a large enough effect, not every such curve was filed as active;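 also: kinase came from lysate of stimulated human HepG2 cells; signal reports phosphorylation of biotinylated GST-cJun 1-79 at Ser73 with 10 µM ATP; % is scaled to controls: 0 for no effect and ±100 for the full control effect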); settings: JNK3 lysate, c-Jun phosphorylation; series mostly up to 57.1 µM
# In short: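 JNK3 came from HepG2 lysates pre-activated with IL-1beta and TNF-alpha and phosphorylated biotinylated GST-cJun (1-79) at 10 uM ATP, pH 7.6, room temperature. Compounds were titrated. AlphaScreen signal used anti-phospho-cJun (Ser73) antibody.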
# [8] = target: 3',5'-cyclic-AMP phosphodiesterase 4B (Homo sapiens) (UniProt Q07343); test: qHTS Assay for Inhibitors of PDE-IV (AID 607; active = well fitted activation curve with a large enough effect in the main read-out, with a control signal flat, not every such curve was filed as active; also: % of control where 0% means no effect); settings: HEK293 ACTOne CNG channel cells, membrane potential fluorescence; series mostly up to 22.9 µM
# Chain of 3',5'-cyclic-AMP phosphodiesterase 4B (Homo sapiens) (Q07343 whole entry, looked up): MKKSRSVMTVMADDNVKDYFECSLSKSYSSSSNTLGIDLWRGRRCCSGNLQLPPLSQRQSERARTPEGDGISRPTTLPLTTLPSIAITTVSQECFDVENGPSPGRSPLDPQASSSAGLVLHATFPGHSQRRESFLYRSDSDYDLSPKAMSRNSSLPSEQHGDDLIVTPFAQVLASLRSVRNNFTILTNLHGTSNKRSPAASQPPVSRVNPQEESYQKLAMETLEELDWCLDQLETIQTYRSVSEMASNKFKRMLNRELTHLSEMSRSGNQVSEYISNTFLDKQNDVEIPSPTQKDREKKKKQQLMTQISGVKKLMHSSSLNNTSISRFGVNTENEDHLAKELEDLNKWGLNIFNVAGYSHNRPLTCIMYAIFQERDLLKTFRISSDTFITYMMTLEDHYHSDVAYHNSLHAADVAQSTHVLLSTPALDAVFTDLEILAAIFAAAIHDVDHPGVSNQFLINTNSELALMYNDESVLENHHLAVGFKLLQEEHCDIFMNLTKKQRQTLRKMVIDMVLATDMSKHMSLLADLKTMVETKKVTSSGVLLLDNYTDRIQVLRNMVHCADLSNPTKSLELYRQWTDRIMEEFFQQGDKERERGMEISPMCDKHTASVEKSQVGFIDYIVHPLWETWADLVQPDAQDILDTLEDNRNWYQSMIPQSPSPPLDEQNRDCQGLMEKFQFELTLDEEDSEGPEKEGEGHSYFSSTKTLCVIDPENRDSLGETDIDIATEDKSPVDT
# In short: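 ACTOne HEK293 cells carry a modified cAMP-gated CNG channel and express endogenous PDE4; plated 1000 cells/well, compounds up to 22.9 uM final. Membrane-potential dye fluorescence (ex 535/em 590) was read; parental cells received 10 uM forskolin + 100 uM RO 20-1724.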
# [9] = target: Cytochrome P450 2C9 (Homo sapiens) (UniProt P11712); test: qHTS Assay for Inhibitors and Substrates of Cytochrome P450 2C9 (AID 883); settings: recombinant CYP2C9, luciferin-H luminescence, 60 min; series mostly up to 57.1 µM; also: % is scaled to controls: 0 for no effect and ±100 for the full control effect; nearly all actives have a fitted effect of over 60% in size
# Chain of Cytochrome P450 2C9 (Homo sapiens) (P11712 whole entry, looked up): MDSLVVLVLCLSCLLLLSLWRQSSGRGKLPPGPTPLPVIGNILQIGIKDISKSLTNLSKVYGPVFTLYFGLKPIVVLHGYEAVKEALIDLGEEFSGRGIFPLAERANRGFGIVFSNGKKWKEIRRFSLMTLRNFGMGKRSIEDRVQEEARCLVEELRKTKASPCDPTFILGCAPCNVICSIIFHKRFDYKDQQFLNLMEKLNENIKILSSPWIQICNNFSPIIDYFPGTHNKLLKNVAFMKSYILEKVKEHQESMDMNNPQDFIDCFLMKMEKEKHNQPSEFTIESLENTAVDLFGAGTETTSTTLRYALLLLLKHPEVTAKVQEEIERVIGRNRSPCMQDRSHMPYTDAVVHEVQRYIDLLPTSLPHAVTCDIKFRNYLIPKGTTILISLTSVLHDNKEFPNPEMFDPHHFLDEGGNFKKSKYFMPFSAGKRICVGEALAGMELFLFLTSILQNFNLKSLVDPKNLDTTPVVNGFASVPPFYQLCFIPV
# In short: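 A luminogenic readout tracked human CYP2C9 (10nM) converting deoxyluciferin (100uM, at KM) in 25mM KPO4 during 60 min at 37C with regenerated NADPH. Values normalized to 57uM sulphaphenazole as complete inhibition.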
# [10] = target: Cytochrome P450 3A4 (Homo sapiens) (UniProt P08684); test: qHTS Assay for Activators of Cytochrome P450 3A4 (AID 885); settings: recombinant CYP3A4, Luciferin-PPXE luminescence, 60 min; series mostly up to 57.1 µM; also: nearly all actives have a fitted effect of over 65% in size
# Chain of Cytochrome P450 3A4 (Homo sapiens) (P08684 whole entry, looked up): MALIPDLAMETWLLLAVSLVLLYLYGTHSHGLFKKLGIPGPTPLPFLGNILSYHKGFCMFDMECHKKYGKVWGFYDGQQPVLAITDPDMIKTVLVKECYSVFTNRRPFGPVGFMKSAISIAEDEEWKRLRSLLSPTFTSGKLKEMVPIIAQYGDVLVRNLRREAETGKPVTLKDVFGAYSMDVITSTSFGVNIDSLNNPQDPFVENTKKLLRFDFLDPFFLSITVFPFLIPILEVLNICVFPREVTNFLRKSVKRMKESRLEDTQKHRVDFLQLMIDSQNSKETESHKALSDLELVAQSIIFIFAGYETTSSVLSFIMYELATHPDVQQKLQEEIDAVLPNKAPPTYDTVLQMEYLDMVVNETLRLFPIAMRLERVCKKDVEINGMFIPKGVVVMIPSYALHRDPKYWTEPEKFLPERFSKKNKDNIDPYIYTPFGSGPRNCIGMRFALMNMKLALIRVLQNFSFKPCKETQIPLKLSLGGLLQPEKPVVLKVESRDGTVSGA
# In short: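 20nM CYP3A4 + 25uM Luciferin-PPXE (=KM), 200mM KPO4; cpd 10 min RT; NADPH regen, 60 min RT; stop w/ detection buffer, 20 min; luminescence. Normalized to 57 uM ketoconazole.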
# [11] = target: Dual specificity protein kinase CLK4 (Homo sapiens) (UniProt Q9HAZ1); test: qHTS Assay for Inhibitors of CDC-like Kinase 4 (Kinase-Glo Assay) (AID 1770); settings: recombinant Clk4, Kinase-Glo ATP depletion luminescence; series mostly up to 66.7 µM; also: nearly all actives have a fitted effect of over 65% in size; also: potency is read from the fitted curve at half-maximal effect
# Chain of Dual specificity protein kinase CLK4 (Homo sapiens) (Q9HAZ1 whole entry, looked up): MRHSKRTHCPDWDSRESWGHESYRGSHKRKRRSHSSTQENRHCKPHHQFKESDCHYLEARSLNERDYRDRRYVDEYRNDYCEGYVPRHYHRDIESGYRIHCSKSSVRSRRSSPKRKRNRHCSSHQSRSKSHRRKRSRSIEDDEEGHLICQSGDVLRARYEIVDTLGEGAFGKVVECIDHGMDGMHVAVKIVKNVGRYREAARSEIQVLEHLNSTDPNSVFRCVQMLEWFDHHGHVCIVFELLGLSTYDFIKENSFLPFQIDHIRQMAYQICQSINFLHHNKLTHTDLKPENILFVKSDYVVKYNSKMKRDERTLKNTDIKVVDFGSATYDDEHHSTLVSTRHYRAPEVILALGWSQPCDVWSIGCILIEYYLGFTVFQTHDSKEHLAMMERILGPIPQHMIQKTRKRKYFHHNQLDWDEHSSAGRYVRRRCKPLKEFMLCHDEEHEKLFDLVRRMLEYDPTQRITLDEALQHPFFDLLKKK
# In short: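 25 nM Clk4 with 100 uM RS repeat peptide and 1 uM ATP (final) in Tris pH7.5, 10 mM MgCl2, 4.5 h at room temperature. Remaining ATP measured by Kinase-Glo luciferase luminescence.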
# [12] = target: Dual specificity protein kinase CLK4 (Homo sapiens) (UniProt Q9HAZ1); test: qHTS Assay for Inhibitors of CDC-like Kinase 4 (ADP-Glo Assay) (AID 1771); settings: recombinant CLK4, ADP-Glo luminescence; series mostly up to 80 µM; also: potency is read from the fitted curve at half-maximal effect; nearly all actives have a fitted effect of over 70% in size
# In short: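 Clk4 (25 nM) was incubated 1 hr at room temperature with 100 uM RS repeat peptide and 1 uM ATP in buffer with 2 mM MgCl2, 0.5 mM EGTA, 2.5 mM DTT. ADP formed was quantified by ADP-Glo luminescence.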
# [13] = target: Ubiquitin carboxyl-terminal hydrolase 1 (Homo sapiens) (UniProt O94782); test: Inhibitors of USP1/UAF1: Pilot qHTS (AID 504865); settings: purified USP1/UAF1, Ub-rhodamine cleavage fluorescence; series mostly up to 54.9 µM;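 also: rhodamine fluorescence freed from ubiquitin-rhodamine substrate followed over time; top concentration of the series differs between compounds; % is scaled to controls: 0 for no effect and ±100 for the full control effect; nearly all actives have a fitted effect of over 35% in size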
# Chain of Ubiquitin carboxyl-terminal hydrolase 1 (Homo sapiens) (O94782 whole entry, looked up): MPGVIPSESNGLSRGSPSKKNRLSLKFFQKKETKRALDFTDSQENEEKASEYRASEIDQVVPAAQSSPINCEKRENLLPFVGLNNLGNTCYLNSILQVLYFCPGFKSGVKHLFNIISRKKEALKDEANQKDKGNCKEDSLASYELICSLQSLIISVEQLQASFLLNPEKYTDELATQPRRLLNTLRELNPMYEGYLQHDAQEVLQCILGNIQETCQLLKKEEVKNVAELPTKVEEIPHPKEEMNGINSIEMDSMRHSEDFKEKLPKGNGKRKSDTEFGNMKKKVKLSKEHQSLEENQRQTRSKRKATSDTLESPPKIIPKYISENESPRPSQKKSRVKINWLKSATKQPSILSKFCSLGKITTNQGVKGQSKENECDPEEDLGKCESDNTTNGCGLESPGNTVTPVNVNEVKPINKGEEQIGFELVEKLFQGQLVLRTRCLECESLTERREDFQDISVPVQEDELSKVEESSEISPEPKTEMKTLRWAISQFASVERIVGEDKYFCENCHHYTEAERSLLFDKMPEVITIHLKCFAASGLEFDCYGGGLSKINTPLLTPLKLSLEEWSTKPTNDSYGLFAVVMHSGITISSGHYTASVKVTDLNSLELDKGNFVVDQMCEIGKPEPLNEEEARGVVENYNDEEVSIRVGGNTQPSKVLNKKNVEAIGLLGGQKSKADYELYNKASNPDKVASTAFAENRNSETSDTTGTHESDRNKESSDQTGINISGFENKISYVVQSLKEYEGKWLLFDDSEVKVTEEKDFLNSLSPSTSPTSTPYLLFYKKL
# In short: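 USP1/UAF1 complex at 1 nM preincubated 15 min at room temperature with compound, then Ub-Rho substrate added at 150 nM final. Fluorescence (480/540 nm) read kinetically in 50 mM HEPES pH 7.8, 0.5 mM EDTA, 1 mM TCEP, 0.1 mg/ml BSA, 0.01% Tween-20.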
# [14] = Primary qHTS for small molecule stabilizers of the endoplasmic reticulum resident proteome: Secreted ER Calcium Modulated Protein (SERCaMP) assay (AID 1508630); settings: SH-SY5Y GLuc-SERCaMP (Gaussia luciferase released on ER calcium loss) secretion, thapsigargin, luminescence; series mostly up to 38.4 µM; also: % is scaled to controls: 0 for no effect and ±100 for the full control effect
# In short: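 GLuc-SERCaMP-expressing SH-SY5Y cells, pretreated 16 h with compound, are challenged with thapsigargin to empty ER calcium stores; after 4 h, coelenterazine is added directly to the medium and luminescence is imaged.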
# [15] = NFAT Signaling Pathway (AID 444; active = well fitted curve in either direction with a large enough effect, not every such curve was filed as active); settings: Jurkat NFAT-bla M1, carbachol, beta-lactamase ratio, 5 h; at 7.69 µM (top of the series) unless noted
# In short: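 Jurkat cells carrying an NFAT-driven β-lactamase reporter and co-transfected muscarinic M1 receptor were treated with compound plus carbachol (1 uM final, an EC50 level) for 5 h at 37 °C. CCF4 loading followed for 1 h at RT; 460/530 nm ratio gave %activity.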
# [16] = target: Cytochrome P450 3A4 (Homo sapiens) (UniProt P08684); test: qHTS Assay for Inhibitors and Substrates of Cytochrome P450 3A4 (AID 884); settings: recombinant CYP3A4, Luciferin-PPXE luminescence; series mostly up to 57.1 µM; also: potency is read from the fitted curve at half-maximal effect; nearly all actives have a fitted effect of over 50% in size
# In short: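 20 nM human CYP3A4 with 25 uM Luciferin-PPXE (at KM) in 200 mM KPO4, preincubated 10 min with compound; NADPH regeneration started a 60 min RT reaction. Luciferin detected by luminescence, normalized to 57 uM ketoconazole as full inhibition.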
# [17] = target: Dual specificity protein kinase CLK4 (Homo sapiens) (UniProt Q9HAZ1); test: qHTS Assay for Inhibitors of CDC-like Kinase 4 (ADP-FP Assay) (AID 1795); settings: Transcreener ADP fluorescence polarization; series mostly up to 50 µM;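 also: recombinant human CLK4 phosphorylating RS repeat peptide at 1 µM ATP; % is scaled to controls: 0 for no effect and ±100 for the full control effect; nearly all actives have a fitted effect of over 60% in size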
# In short: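 Recombinant Clk4 (6.25 nM) phosphorylated 100 uM RS repeat peptide with 1 uM ATP in 25 mM Tris pH 7.5, 10 mM MgCl2, 0.5 mM EGTA, 2.5 mM DTT, 0.01% Triton X-100 for 1 h. ADP was detected by Transcreener ADP2 competitive fluorescence polarization after 30 min at room temperature.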
Structure (SMILES),Potency [1],"activity change, negative = inhibition [2]",Potency [3],"activity, negative = inhibition [4]",Potency [5],Potency [6],Potency [7],Potency [8],"activity change, negative = inhibition [9]",Potency [10],Potency [11],Potency [12],Potency [13],outcome [14],"activity change, negative = inhibition [15]",Potency [16],Potency [17]
Cc1cnc(CNc2ccnc(-c3cccnc3)n2)cn1,> 11.4 µM,16.6%,7.94 µM (active),13.3%,> 46 µM,> 46 µM,inactive,inactive,21.5% [at 2.29 µM],inactive,15.8 µM (active),15.8 µM (active),inactive,inactive,,,
COc1ccccc1CNc1cc(-c2ccccc2Cl)ncn1,> 11.4 µM,-13.2%,,-1.65%,> 46 µM,> 46 µM,inactive,,,inactive,25.1 µM (active),15.8 µM (active),inactive,inactive,0.444%,,
CN(C)c1ccc(-c2ccc3ncnc(N(C)Cc4ccco4)c3c2)cc1,> 11.4 µM,-28.7%,,-0.793%,> 46 µM,> 46 µM,inactive,inactive,,,8.91 µM (active),7.08 µM (active),,inactive,,,
Cc1noc(C)c1-c1nccc(NC2CC2)n1,> 11.4 µM,13.6%,0.1 µM (active),1.49%,> 46 µM,> 46 µM,inactive,inactive,3.44% [at 2.29 µM],inactive,inactive,,inactive,inactive,19.7%,2.51 µM (active),inactive
CN(C)c1ccc(-c2ccc3ncnc(NC4CC4)c3c2)cc1,> 11.4 µM,,0.2 µM (active),-20.9%,> 46 µM,> 46 µM,inactive,inactive,,inactive,3.55 µM (active),7.94 µM (active),inactive,inactive,-2.46%,3.16 µM (active),
CNc1ncnc2ccc(-c3ccccc3C#N)cc12,,21.4%,1 µM (active),-1.74%,> 46 µM,> 46 µM,inactive,inactive,,inactive,6.31 µM (active),7.08 µM (active),inactive,inactive,23.3%,,
COc1cccc(Nc2ncc3ncc(=O)n(C[C@H]4CCCO4)c3n2)c1,> 11.4 µM,,,,> 9.22 µM,> 46 µM,inactive,inactive,,,1.41 µM (active),1.58 µM (active),inactive,inactive,,,
